In PubChem BioAssay AID687036 (The Scripps Research Institute Molecular Screening Center, 2013):
Hit rate of the full screen: of about 3,300 compounds, about 1,400 (42%) were called active. So high a share suggests a set chosen from earlier hits. Many of the other results were omitted from the sample, so actives are more common in it than they were. Unmarked numbers belong to inactive results.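 Rule for the calls: active = mean inhibition across replicates above the hit cutoff derived for the earlier primary screen (cut at about 22% in these data); inactive = the rest.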

Target: Protein arginine N-methyltransferase 1 (Homo sapiens) (UniProt Q99873)
Sequence (Q99873 whole entry, looked up): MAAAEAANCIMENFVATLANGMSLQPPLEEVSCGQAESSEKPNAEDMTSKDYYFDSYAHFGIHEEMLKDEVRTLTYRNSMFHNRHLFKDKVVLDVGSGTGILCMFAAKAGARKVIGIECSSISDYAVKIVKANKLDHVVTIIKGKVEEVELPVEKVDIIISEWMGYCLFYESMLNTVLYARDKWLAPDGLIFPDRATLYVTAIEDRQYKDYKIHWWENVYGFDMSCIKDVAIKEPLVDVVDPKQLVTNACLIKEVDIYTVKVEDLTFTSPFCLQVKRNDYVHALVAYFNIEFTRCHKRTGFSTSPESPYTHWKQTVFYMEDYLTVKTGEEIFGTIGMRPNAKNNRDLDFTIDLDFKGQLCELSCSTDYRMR
Test: human PRMT1 activity-probe blockers, retest – biochemical, fluorescence polarization, triplicate, confirmation (AID 687036)
Conditions: recombinant His-PRMT1, activity-based probe fluorescence polarization; at 2.79 µM; hits give high values

Row | SMILES | inhibition
1 | CCOC(=O)CC(SP1(=S)OCC2(CCCCO2)C(C2CCCCO2)O1)C(=O)OCC (stereo unspecified) | 60.2% (active)
2 | O=C1N=c2ccccc2=C/C1=C\c1c(O)[nH]c(=S)[nH]c1=O | 55.4% (active)
3 | Cc1cc(/C=C2/C(=O)NC(=O)N(Cc3ccco3)C2=O)c(C)n1-c1ccc(C(=O)O)cc1 | -1.23%
4 | COc1ccc(N2C(=O)/C(=C/c3ccco3)C(=O)NC2=S)cc1 | 75.2% (active)
5 | O=C1NC(=O)N(Cc2ccco2)C(=O)/C1=C\c1ccc(-c2ccc(F)cc2)o1 | 52.9% (active)
6 | Cc1cc(N2CCNC[C@@H]2C)ccc1N1CC[C@H](O)C1 | 4.59%
